Active and inactive are the calls of the source.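 Rule for the calls: active = inhibition of at least 60% at a 114 µM dose; inconclusive = inhibition from 30% up to under 60% at that dose; inactive = inhibition under 30% at 114 µM.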

Chain of Ubiquitin carboxyl-terminal hydrolase 5 (Homo sapiens) (P45974 whole entry, looked up): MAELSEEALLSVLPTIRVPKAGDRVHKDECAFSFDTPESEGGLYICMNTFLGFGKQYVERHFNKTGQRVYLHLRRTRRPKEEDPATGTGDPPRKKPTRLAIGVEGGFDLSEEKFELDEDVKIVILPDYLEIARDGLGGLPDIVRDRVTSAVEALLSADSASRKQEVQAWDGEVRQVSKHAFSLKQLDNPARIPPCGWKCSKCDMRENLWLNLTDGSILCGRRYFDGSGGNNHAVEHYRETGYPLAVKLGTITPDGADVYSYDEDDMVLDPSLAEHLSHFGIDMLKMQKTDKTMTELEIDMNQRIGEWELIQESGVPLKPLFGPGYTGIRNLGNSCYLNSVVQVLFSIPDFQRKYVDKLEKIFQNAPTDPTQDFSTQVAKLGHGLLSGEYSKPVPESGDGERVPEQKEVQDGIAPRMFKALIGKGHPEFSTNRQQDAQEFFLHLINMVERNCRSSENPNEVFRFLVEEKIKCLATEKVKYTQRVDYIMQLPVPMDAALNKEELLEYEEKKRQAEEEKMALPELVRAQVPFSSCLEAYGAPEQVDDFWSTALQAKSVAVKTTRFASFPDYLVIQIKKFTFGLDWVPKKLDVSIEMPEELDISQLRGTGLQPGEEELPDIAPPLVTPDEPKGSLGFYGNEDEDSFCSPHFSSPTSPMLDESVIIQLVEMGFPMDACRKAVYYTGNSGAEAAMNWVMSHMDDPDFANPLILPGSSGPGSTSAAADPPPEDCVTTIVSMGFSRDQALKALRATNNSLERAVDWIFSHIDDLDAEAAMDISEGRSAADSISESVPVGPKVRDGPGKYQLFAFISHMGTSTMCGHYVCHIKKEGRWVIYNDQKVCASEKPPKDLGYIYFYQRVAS

The experiment deals with Ubiquitin carboxyl-terminal hydrolase 5 (Homo sapiens) (UniProt P45974). Briefly: Inhibitors of USP1/UAF1: SAR in USP5 diubiquitin SDS-PAGE gel assay. Conditions: USP5 K63 diubiquitin cleavage, 1 h; series mostly up to 114 µM; inhibition: at the top concentration. An excerpt:
Deubiquitinating enzymes (DUBs) are a class of enzymes that can cleave isopeptide bond formed between the C-terminal carboxylate of ubiquitin and a lysine side-chain amino group on the target protein. Among them, ubiquitin specific proteases (USPs) constitute the largest DUB family. Human USPs are emerging as promising targets for pharmacological intervention because of their connection to a number of human diseases, including prostate, colon and breast cancer (1, 2), pediatric acute lymphoblastic leukemia (3), and familial cylindromatosis (4). The advantage of inhibiting USPs lies in the potential specificity of therapeutic intervention that can lead to better efficacy and reduce nonspecific side effects. In a collaboration between the University of Delaware and the NIH Chemical Genomics Center, a high-throughput screen assay was developed to screen for USP1/UAF1 inhibitors (5). This assay is a selectivity assay that tested for activity in a USP5 diubiquitin SDS-PAGE gel assay and inactivity is the desired outcome for this assay. […]
The inhibition assay contains 5 nM USP5, 2 microM K63 linked diubiquitin, and inhibitors at varied concentrations (0.08 microM - 114 microM). […] The intensity of the individual diubiquitin and monoubiquitin band was quantified using Quantity One 4.3.1 (Biorad, Hercules, CA). The percentage of the conversion was determined and used to calculate the reaction rate. […]
Turning to `Cc1cnc(-c2ccccc2C(C)C)nc1NCc1ccc(-n2ccnn2)cc1`, the inhibition (usually the relative decrease from the control value, in per cent) is 2% (inactive).

Source of the values: PubChem BioAssay AID651625 (National Center for Advancing Translational Sciences (NCATS), 2012).
